# Results filed as inconclusive are left out. Unmarked numbers belong to inactive results. Calls of active or inactive are those of the source. Calls follow the shape of the dose curve; as a rule, active = well fitted inhibition curve with a large enough effect; inconclusive = small, poorly fitted or top-dose-only effect; inactive = flat fitted curve, though single readings scatter.
# System: Zika virus NS2B-NS3 protease
# Assay: Primary screen GU AMC qHTS for Zika virus inhibitors (AID 1347154); also: nearly all actives have a fitted effect of over 70% in size;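 as to activity change, negative = inhibition: 0% = no-inhibitor control and -100% = no-enzyme control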
# Conditions: Zika NS2B-NS3 unlinked protease, AMC fluorogenic substrate; series mostly up to 54.1 µM; activity change, negative = inhibition: at the top concentration
# In short: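 Unlinked Zika NS2B hydrophilic domain–NS3 protease complex at 25 nM in 10 mM Tris-HCl pH 8.0, 0.01% Tween 20, with an AMC peptide substrate. Fluorescence change (340/450 nm) over 15 min at room temperature, normalized to controls, fitted to 4-parameter Hill.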
# Potency is read from the fitted curve at half-maximal effect.
Structure (SMILES),"activity change, negative = inhibition",Potency
NC(N)=Nc1nc(CSCCC(N)=NS(N)(=O)=O)cs1,15.8%,–
CCC[C@H](Nc1nc(-c2ccc(NC(=O)NCC)c(OC)c2)ncc1C)c1cccnc1,16.7%,–
CN[C@H]1[C@@H](O[C@@H]2[C@H](O[C@@H]3[C@@H](O)[C@@H](O)[C@@H](N=C(N)N)[C@@H](O)[C@@H]3N=C(N)N)O[C@H](C)[C@@]2(O)C=O)O[C@@H](CO)[C@@H](O)[C@H]1O,4.66% [at 16.4 µM],–
O=S(=O)(NCCNCC=Cc1ccc(Br)cc1)c1cccc2cnccc12,6.5%,–
CC(C)N(CCCNC(=O)Nc1ccc(C(C)(C)C)cc1)C[C@H]1O[C@@H](n2cc(Br)c3c(N)ncnc32)[C@H](O)[C@H]1O,-6.58%,–
Cc1nn(Cc2ccccc2Cl)c(C)c1CN(C)CC(O)COc1ccc(Cl)cc1 (centres undefined),-7.99%,–
Cc1ccc(NC(=O)c2cccc(N(C)C)c2)cc1NC(=O)c1ccc(O)cc1,–,inactive
CC(C)=CCCC(C)=CCCC(C)=CCCC(C)=CCCC(C)=CCCC(C)=CCCC(C)=CCCC(C)=CCCC(C)=CCO,0.225%,–
CCCCCOC(=O)Nc1nc(=O)n([C@@H]2O[C@H](C)[C@@H](O)C2O)cc1F (some centres undefined),-18.4%,–
CC1=C[C@@H]2[C@@H]([C@@H](O)C[C@@]3(C)[C@H]2C[C@@H](C)[C@]3(O)C(=O)CO)[C@@]2(C)Cc3cnn(-c4ccccc4)c3C=C12,-6.46%,–
COc1ccc(C=CC(=O)Nc2ccccc2C(=O)O)cc1OC,-16.6%,–
CCC(=C(c1ccc(O)cc1)c1ccc(OCCNC)cc1)c1ccccc1,8.17%,–
CCC(=O)OCC(=O)[C@@]1(OC(=O)CC)[C@@H](C)C[C@@H]2[C@H]3CCC4=CC(=O)C=C[C@]4(C)[C@@]3(F)[C@@H](O)C[C@@]21C,-5.9%,–
CC[C@]1(O)C[C@H]2CN(CCC3=c4ccccc4=N[C]3[C@@](C(=O)OC)(c3cc4c(cc3OC)N(C)[C@H]3[C@@](O)(C(N)=O)[C@H](O)[C@]5(CC)C=CCN6CC[C@]43[C@@H]65)C2)C1,5.42%,–
OC[C@H]1O[C@@H](O[C@H]2[C@@H](O)[C@@](O)(CO)O[C@@H]2CO)[C@H](O)[C@@H](O)[C@@H]1O,-1.02%,–
CC[C@H](NC(=O)[C@H](C)NC)C(=O)N1C[C@@H](O)C[C@H]1Cc1c(-c2[nH]c3cc(F)ccc3c2C[C@H]2C[C@H](O)CN2C(=O)[C@H](CC)NC(=O)[C@H](C)NC)[nH]c2cc(F)ccc12,–,17.1 µM (active)
C[C@@H]1O[C@@H](O[C@H]2CC[C@@]3(C)[C@H](CC[C@@H]4[C@H]3C[C@@H](O)[C@]3(C)[C@@H](C5=CC(=O)OC5)CC[C@]43O)C2)C[C@H](O)[C@@H]1O[C@H]1C[C@H](O)[C@H](O[C@H]2C[C@H](O)[C@@H](O)[C@@H](C)O2)[C@H](C)O1 (stereo in doubt),-4.09% [at 104 µM],–
CO[C@H]1/C=C\O[C@@]2(C)Oc3c(C)c(O)c4c(O)c(c5c(nc6cc(C)ccn65)c4c3C2=O)NC(=O)C(C)=CC=C[C@H](C)[C@H](O)[C@@H](C)[C@@H](O)[C@@H](C)[C@H](OC(C)=O)[C@H]1C,-5.14%,–
COc1ccc(-c2cc(=O)c3c(O)cc(O[C@@H]4O[C@H](CO[C@@H]5O[C@@H](C)[C@H](O)[C@@H](O)[C@@H]5O)[C@@H](O)[C@H](O)[C@@H]4O)cc3o2)cc1O,6.81%,–
CN(C)CCOc1ccc(C(=C(CCCl)c2ccccc2)c2ccccc2)cc1,2.7%,–
C[C@H](CCC(=O)O)[C@H]1CC[C@H]2[C@H]3[C@@H](CC[C@]12C)[C@@]1(C)CC[C@@H](O)C[C@H]1C[C@@H]3O,-9.77%,–
CN1[C@H]2CC[C@H]1CC(OC(=O)c1c[nH]c3ccccc13)C2 (some centres undefined),-4.72%,–
CN1c2ccccc2C(=O)N2CCc3c([nH]c4ccccc34)C21 (centres undefined),-1.44%,–
CCOC(=O)[C@H]1O[C@H]1C(=O)N[C@@H](CC(C)C)C(=O)NCCC(C)C,-2.43%,–
C[C@]12C=CC(=O)C=C1CC[C@@H]1[C@@H]2[C@@H](O)C[C@@]2(C)[C@@H]1CC[C@]2(O)C(=O)CO,6.13%,–
CC1(C)OC2CC3C4CC(F)C5=CC(=O)C=CC5(C)C4C(O)CC3(C)[C@]2(C(=O)CO)O1 (some centres undefined),8.05%,–
CC(O)=C(C#N)C(=O)Nc1ccc(C(F)(F)F)cc1,-12.8%,–
CCNC(=O)[C@H]1O[C@@H](n2cnc3c(N)nc(NCCc4ccc(CCC(=O)O)cc4)nc32)[C@H](O)[C@H]1O,-0.653%,–
COc1cc(CNC(=O)CCCCC=CC(C)C)ccc1O,-17.1%,–
